Assay results from ChEMBL document CHEMBL3988442, “University of Dundee, Small-Polar-MMV Screening Library” (2021).
For some assays here: Measured potencies and affinities stand elsewhere.

How the values were obtained:
Design in all cases: scale not given: direction of the effect not stated beside the values
[1] = molecular target: Protein translocase subunit SecA (Escherichia coli (strain K12)) (UniProt P10408); assay: Assay to Identify E. coli SecA ATPase Inhibitors; assay type: functional; settings: 30 µM
[2] = molecular target: T1, Ubiquitin-activating enzyme e1, putative (Leishmania donovani (strain BPK282A1)) (UniProt E9BSI1); assay: Leishmania donovani Ubiquitin Activating Enzyme (LdE1); assay type: functional; settings: 30 µM
T1 sequence (whole entry): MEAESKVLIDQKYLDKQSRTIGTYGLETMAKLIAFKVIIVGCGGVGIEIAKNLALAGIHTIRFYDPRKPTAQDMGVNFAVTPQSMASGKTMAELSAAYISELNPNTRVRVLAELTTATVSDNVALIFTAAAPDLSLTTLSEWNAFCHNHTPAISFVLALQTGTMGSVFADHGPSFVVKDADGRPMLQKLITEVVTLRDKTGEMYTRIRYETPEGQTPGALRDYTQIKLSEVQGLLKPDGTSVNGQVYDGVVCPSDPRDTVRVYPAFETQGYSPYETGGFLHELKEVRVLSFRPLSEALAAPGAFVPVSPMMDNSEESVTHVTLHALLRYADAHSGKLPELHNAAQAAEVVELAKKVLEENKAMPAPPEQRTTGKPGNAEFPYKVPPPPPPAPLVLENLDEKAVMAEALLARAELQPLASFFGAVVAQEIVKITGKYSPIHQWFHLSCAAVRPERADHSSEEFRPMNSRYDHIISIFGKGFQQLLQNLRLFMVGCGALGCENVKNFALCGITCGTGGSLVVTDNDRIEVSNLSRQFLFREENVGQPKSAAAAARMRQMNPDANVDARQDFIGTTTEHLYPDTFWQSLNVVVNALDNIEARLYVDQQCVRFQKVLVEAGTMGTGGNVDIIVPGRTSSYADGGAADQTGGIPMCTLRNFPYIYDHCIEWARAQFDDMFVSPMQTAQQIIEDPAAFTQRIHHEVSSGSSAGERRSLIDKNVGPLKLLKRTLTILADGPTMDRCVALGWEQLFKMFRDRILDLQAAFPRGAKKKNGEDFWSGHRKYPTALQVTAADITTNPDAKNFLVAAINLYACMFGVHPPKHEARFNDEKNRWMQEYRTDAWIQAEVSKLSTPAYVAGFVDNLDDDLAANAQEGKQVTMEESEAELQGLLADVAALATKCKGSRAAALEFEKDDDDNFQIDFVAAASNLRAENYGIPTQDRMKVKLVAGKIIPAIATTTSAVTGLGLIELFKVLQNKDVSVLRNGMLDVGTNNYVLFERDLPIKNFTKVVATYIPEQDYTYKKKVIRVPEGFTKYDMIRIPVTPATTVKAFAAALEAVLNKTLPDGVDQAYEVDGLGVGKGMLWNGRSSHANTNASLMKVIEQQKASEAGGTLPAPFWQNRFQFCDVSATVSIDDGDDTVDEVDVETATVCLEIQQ

[3] = molecular target: Sialic acid-binding Ig-like lectin 9 (Homo sapiens) (UniProt Q9Y336); assay: Hs-Siglec9 ALPHAscreen SOP 20170721; settings: 10 µM
Trypanosoma cruzi = assay: Trypanosoma cruzi phosphomannomutase and mannose-1-phosphate guanylyltransferase assay; assay type: functional; settings: 10 µM
[4] = molecular target: T2, Arginase-2, mitochondrial (Homo sapiens) (UniProt P78540); assay: in vitro enzyme assay to detect the production of urea directly proportional to the activity of Arginase II; assay type: functional; settings: 33.3 µM; also: in the data most compounds retested in dose-response had high values
T2 sequence (whole entry): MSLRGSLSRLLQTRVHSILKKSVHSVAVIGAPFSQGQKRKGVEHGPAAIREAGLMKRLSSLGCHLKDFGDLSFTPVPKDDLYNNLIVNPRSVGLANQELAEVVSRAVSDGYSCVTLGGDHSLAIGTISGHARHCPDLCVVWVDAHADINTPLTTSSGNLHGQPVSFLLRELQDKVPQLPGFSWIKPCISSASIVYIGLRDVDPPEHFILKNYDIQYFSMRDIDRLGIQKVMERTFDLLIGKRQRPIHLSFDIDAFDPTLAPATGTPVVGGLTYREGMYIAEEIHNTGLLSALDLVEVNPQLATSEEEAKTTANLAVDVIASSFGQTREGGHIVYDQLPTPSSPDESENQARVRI

[5] = molecular target: T3, Proteasome subunit beta (Trypanosoma cruzi) (UniProt O96673); assay: Trypanosoma cruzi proteasome chymotrypsin-like activity (TcProtChymo) assay.; also: in the data most compounds retested in dose-response had high values; assay type: functional; settings: 9.37 µM
T3 sequence (whole entry): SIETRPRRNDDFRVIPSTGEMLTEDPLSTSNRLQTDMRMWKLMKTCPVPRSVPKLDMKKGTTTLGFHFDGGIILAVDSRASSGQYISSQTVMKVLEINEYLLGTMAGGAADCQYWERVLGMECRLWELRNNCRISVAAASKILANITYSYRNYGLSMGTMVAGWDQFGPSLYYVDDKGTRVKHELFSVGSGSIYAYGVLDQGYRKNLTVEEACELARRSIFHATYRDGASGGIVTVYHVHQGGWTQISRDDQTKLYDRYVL

Homo sapiens = species on record: Homo sapiens; assay: To identify inhibition of the IFN signalling (Jak-Stat) pathway via expression of an eGFP reporter gene under the control of an IFN-stimulated response element (ISRE) containing MxA promoter.; assay type: functional; settings: 30 µM
[6] = molecular target: T4, Tyrosyl-tRNA synthetase, putative (Trypanosoma cruzi (strain CL Brener)) (UniProt Q4DSP6); assay: Trypanosoma cruzi tyrosyl tRNA synthetase (TcYRS) _High Tyrosine SOP; assay type: functional; settings: 30 µM; also: in the data most compounds retested in dose-response had high values
T4 sequence (whole entry): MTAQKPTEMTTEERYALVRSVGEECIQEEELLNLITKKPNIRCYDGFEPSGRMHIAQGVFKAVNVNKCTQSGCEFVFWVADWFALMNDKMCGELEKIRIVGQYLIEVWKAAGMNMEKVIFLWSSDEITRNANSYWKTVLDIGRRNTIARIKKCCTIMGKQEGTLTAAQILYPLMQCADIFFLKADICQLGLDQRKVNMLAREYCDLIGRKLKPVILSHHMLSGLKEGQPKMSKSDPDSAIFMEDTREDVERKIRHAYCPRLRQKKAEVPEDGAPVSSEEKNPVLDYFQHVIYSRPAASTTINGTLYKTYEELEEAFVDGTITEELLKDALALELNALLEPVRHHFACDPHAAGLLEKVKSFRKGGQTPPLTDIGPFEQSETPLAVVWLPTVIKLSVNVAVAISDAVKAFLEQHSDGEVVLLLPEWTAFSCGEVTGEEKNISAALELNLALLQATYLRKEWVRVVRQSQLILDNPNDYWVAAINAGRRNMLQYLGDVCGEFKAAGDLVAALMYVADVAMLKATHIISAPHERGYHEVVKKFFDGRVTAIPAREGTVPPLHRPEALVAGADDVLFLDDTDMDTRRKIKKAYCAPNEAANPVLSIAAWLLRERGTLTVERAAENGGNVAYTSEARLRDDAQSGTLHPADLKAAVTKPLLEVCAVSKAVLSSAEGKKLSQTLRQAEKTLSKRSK

[7] = molecular target: T4, Tyrosyl-tRNA synthetase, putative (Trypanosoma cruzi (strain CL Brener)); assay: Trypanosoma cruzi tyrosyl tRNA synthetase (TcYRS) SOP; assay type: functional; settings: 30 µM
[8] = molecular target: Chromo domain-containing protein 1 (Saccharomyces cerevisiae (strain ATCC 204508 / S288c) (Baker's yeast)) (UniProt P32657); assay: ScCHD-1 Enzyme Inhibition Assay; assay type: functional; settings: 30 µM; also: in the data most compounds retested in dose-response had high values
Chromo domain-containing protein 1 (Saccharomyces cerevisiae (strain ATCC 204508 / S288c) (Baker's yeast)), sequence (P32657 whole entry, the tested form may be a part): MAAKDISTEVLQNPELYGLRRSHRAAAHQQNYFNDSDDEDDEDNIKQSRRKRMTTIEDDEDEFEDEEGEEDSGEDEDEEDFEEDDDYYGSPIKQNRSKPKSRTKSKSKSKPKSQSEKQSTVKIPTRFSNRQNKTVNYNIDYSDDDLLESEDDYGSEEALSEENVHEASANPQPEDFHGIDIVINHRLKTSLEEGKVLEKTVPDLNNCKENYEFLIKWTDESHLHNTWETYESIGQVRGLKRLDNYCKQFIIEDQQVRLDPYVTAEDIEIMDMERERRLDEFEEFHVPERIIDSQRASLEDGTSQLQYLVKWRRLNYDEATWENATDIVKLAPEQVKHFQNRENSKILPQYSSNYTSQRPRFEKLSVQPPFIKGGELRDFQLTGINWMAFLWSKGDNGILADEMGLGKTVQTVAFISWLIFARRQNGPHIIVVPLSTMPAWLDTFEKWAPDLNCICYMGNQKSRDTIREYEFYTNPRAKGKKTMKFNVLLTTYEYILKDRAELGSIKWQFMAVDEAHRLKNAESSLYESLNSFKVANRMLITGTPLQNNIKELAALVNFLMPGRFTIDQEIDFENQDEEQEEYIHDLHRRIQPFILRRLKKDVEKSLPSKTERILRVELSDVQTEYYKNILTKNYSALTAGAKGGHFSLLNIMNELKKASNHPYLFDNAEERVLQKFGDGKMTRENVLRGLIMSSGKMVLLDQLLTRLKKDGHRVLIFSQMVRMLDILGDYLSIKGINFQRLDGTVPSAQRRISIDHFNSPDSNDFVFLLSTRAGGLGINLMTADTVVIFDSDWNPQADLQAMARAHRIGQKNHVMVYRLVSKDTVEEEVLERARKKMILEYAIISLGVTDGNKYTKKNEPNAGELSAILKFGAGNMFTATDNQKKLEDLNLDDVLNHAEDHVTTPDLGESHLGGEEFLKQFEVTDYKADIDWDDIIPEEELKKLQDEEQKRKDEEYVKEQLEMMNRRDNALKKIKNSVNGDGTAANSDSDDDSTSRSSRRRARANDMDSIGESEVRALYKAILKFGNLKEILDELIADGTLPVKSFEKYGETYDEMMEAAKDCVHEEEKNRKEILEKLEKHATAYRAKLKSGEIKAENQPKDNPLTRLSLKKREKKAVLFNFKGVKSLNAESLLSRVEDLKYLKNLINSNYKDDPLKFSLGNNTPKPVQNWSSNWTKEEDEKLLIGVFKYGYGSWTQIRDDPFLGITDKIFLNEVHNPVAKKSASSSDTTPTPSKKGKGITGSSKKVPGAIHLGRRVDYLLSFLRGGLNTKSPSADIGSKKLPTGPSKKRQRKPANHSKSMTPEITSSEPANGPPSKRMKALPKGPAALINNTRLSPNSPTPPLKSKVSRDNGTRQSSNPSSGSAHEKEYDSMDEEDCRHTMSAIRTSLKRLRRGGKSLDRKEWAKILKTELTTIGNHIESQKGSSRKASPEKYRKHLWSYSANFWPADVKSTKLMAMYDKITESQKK

Sialic acid-binding Ig-like lectin 9 (Homo sapiens), sequence (Q9Y336 whole entry): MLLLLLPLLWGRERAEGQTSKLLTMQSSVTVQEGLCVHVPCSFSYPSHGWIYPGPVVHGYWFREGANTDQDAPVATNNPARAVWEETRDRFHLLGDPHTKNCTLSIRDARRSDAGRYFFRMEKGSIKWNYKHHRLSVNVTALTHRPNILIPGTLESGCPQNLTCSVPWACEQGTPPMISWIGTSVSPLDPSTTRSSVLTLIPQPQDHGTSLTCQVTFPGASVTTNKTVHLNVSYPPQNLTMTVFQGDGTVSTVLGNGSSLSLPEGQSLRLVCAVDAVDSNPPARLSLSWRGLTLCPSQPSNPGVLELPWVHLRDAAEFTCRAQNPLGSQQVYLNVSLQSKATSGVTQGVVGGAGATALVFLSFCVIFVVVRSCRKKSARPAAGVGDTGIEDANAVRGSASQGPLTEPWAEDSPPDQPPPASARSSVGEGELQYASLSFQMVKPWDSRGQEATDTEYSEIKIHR
Protein translocase subunit SecA (Escherichia coli (strain K12)), sequence (P10408 whole entry): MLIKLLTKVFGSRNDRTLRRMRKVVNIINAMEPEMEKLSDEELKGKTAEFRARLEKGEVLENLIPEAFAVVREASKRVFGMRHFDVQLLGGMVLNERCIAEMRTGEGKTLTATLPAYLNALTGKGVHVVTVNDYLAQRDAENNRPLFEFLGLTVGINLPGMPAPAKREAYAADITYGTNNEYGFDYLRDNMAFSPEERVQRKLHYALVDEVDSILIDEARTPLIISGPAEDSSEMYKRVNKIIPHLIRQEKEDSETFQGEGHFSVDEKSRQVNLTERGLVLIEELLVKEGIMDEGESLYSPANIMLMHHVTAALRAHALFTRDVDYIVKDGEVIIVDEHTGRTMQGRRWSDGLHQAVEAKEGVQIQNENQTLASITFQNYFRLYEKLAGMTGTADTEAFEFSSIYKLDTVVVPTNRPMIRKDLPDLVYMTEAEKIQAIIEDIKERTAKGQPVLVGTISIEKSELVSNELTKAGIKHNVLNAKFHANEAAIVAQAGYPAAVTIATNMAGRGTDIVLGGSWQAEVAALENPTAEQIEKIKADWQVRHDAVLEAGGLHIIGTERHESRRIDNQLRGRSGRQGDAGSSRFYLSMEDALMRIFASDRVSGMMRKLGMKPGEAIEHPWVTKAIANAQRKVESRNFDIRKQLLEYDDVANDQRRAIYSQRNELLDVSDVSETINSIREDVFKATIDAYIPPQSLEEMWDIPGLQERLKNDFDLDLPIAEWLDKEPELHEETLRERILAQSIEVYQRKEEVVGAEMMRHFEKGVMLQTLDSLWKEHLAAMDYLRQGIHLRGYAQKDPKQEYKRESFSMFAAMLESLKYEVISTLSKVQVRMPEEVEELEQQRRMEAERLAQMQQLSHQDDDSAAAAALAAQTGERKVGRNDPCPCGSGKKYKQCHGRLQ

CC(C)(C)n1ncc2c1NC(=O)CC2c1ccc(OCC(N)=O)cc1 (stereo not given)
Percent Effect [1]: -6.78%
Percent Effect [2]: 5.41%
Percent Effect [3]: -0.0971%
Percent Effect (Trypanosoma cruzi): 0.097%
Percent Effect [4]: 1.75%
Percent Effect [5]: 11.8%
Percent Effect (Homo sapiens): -6.02%
Percent Effect [6]: 9.04%
Percent Effect [7]: 14.6%
Percent Effect [8]: -0.195%

CCOC1COC2(CCN(S(=O)(=O)c3cccc(F)c3)CC2)C1 (stereo not given)
Percent Effect [1]: -2.48%
Percent Effect [2]: 6.49%
Percent Effect [3]: -0.342%
Percent Effect (Trypanosoma cruzi): -7.3%
Percent Effect [4]: 6.07%
Percent Effect [5]: 19.9%
Percent Effect (Homo sapiens): -2.83%
Percent Effect [6]: 6.84%
Percent Effect [7]: 7.69%
Percent Effect [8]: -3.54%

Clc1ccccc1-c1nc(CNC2CCc3ncnn3C2)cs1 (stereo not given)
Percent Effect [1]: -0.994%
Percent Effect [2]: -12.8%
Percent Effect [3]: -3.7%
Percent Effect (Trypanosoma cruzi): 4.6%
Percent Effect [4]: 0.41%
Percent Effect [5]: -0.427%
Percent Effect (Homo sapiens): -12%
Percent Effect [6]: 2.39%
Percent Effect [7]: 1.21%
Percent Effect [8]: 6.45%

Cc1cc(OCC(=O)N2CCCC(c3noc(C)n3)C2)no1 (stereo not given)
Percent Effect [1]: 2.24%
Percent Effect [2]: 13.3%
Percent Effect [3]: -8.66%
Percent Effect (Trypanosoma cruzi): -4.62%
Percent Effect [4]: 4.88%
Percent Effect [5]: 19.8%
Percent Effect (Homo sapiens): 17.5%
Percent Effect [6]: -0.526%
Percent Effect [7]: 2.56%
Percent Effect [8]: -9.02%

Cc1noc(Cl)c1CCC(=O)N1CCc2sccc2C1
Percent Effect [1]: -5.38%
Percent Effect [2]: 18.7%
Percent Effect [3]: 4.18%
Percent Effect (Trypanosoma cruzi): 0.201%
Percent Effect [4]: -2.22%
Percent Effect [5]: 22.8%
Percent Effect (Homo sapiens): 25.1%
Percent Effect [6]: 5.79%
Percent Effect [7]: 17.9%
Percent Effect [8]: -10.9%

CCNC(=O)[C@@H]1C[C@@H](NC(=O)c2cccnc2O)CN1Cc1ccsc1
Percent Effect [1]: -5.31%
Percent Effect [2]: 16.2%
Percent Effect [3]: 11.3%
Percent Effect (Trypanosoma cruzi): 3.59%
Percent Effect [4]: 17.1%
Percent Effect [5]: 19.2%
Percent Effect (Homo sapiens): 2.29%
Percent Effect [6]: 6.92%
Percent Effect [7]: 21.9%
Percent Effect [8]: -4.37%

CCCC(=O)N1CCC2(CC1)CC(NC(C)=O)c1ccccc1O2 (stereo not given)
Percent Effect [1]: 0.455%
Percent Effect [2]: 1.3%
Percent Effect [3]: -0.437%
Percent Effect (Trypanosoma cruzi): -4.69%
Percent Effect [4]: 7.31%
Percent Effect [5]: -0.0858%
Percent Effect (Homo sapiens): 6.03%
Percent Effect [6]: -1.93%
Percent Effect [7]: -5%
Percent Effect [8]: -2.27%

COc1ncccc1CNC(=O)c1cccc(C)n1
Percent Effect [1]: -0.149%
Percent Effect [2]: 23.1%
Percent Effect [3]: -18.5%
Percent Effect (Trypanosoma cruzi): 6.1%
Percent Effect [4]: -5.74%
Percent Effect [5]: 18.5%
Percent Effect (Homo sapiens): 18.5%
Percent Effect [6]: 6.22%
Percent Effect [7]: 22.9%
Percent Effect [8]: -3.56%
